TEAD-YAP block = TEAD-YAP interaction inhibition; hit rate 1.4% among 640,000; HEK-TIYL cells, TEAD-Gal4/YAP UAS-luciferase luminescence; inhibition, % at 9.12 µM; in the data active = inhibition above about 32%
GPR151 ag = activates the human receptor GPR151. PathHunter beta-arrestin GPR151 cells, luminescence. hit rate 1% among 650,000. activation, % at 11.2 µM. AID 1508602; in the data active = activation above about 4.9%
FBW7 activator = human FBW7 E3 ligase activation, primary screen. Q969H0. AlphaScreen FBW7–phospho-cyclin E peptide binding, activator screen. normalized activity (activation), % at 26.1 µM. hit rate 0.13% among 650,000; in the data active = normalized activity above about 1.9%;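 also: purified mutant Fbw7 with reduced substrate affinity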
Target sequence (Q969H0 whole entry, looked up): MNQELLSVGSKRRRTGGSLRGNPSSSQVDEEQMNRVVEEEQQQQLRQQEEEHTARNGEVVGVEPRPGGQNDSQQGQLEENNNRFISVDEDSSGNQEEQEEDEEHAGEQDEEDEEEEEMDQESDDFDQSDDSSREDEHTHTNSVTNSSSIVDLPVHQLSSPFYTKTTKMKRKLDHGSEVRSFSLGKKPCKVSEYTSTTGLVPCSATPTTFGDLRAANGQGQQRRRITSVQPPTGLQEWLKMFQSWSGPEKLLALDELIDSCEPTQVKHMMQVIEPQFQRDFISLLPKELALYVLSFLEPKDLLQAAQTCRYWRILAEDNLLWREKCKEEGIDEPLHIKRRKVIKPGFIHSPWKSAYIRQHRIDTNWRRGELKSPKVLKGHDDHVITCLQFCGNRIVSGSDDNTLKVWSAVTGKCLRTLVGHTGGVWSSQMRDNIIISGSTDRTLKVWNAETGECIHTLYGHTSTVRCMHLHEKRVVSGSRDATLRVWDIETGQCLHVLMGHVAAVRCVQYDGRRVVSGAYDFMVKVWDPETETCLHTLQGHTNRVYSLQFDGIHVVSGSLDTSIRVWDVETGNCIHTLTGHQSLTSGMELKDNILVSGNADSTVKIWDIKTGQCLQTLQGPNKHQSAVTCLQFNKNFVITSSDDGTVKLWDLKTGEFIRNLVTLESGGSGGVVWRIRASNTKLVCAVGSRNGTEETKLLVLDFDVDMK
MITF inh = human MITF inhibition, primary screen | AlphaScreen MITF homodimerization, bead proximity signal | inhibition, % at 2.6 µM | hit rate 0.91% among 650,000 | AID 1259374; in the data active = inhibition above about 50%
Large screens that a line does not name were inactive. Rows were chosen to be rich in hits. Some 3.4% of all compounds tested hit in one or more screens of this group.

COc1ccc(Cl)cc1Nc1cc(C)c2cc(C)ccc2n1	none
CCOC(=O)NC(Cc1c[nH]c2ccccc12)C(=O)Nc1ccccc1C(N)=O (configuration not stated)	none
CC1CCCC(NC(=O)CN2C(=O)CCSc3ccccc32)C1C (configuration not stated)	none
CCCCn1c(SCc2cccc([N+](=O)[O-])c2)nc2ccsc2c1=O	none
COc1cc(NC(=O)c2cccc(-n3cc(NS(=O)(=O)Cc4ccccc4)cn3)c2)cc(OC)c1OC	TEAD-YAP block 39.4
Cc1ccc(CNC(=O)C(=O)NCc2ccc(Cl)cc2)cc1	none
COc1cc(C(=O)Nc2ncc(Cc3ccc(Cl)cc3)s2)cc(OC)c1OC	TEAD-YAP block 58
Cc1ccc(-c2nn(-c3ccccc3)cc2C2CC(c3ccc(F)cc3)=NN2c2ccccc2)o1 (configuration not stated)	none
Cc1oc2cc(OCCN3CCOCC3)ccc2c(=O)c1-c1ccc(Br)cc1	TEAD-YAP block 37
COc1ccc(C(NC(=O)c2ccccc2)c2ccc3cccnc3c2O)cc1 (configuration not stated)	TEAD-YAP block 38
COc1cccc(CC(=O)Nc2cnc3cnc(-c4cc(OC)c(OC)c(OC)c4)cn23)c1	none
CCOc1ccc(-c2cc(C(=O)N/N=C(\C)c3ccc(OC)cc3)[nH]n2)cc1	TEAD-YAP block 44.3
O=C1C2C3CCC(O3)C2C(=O)N1c1ccc2nc3ccccc3cc2c1 (configuration not stated)	TEAD-YAP block 80
COc1ccc(CCNc2nc(Nc3cccnc3)nc3c2ncn3-c2ccsc2)cc1	TEAD-YAP block 64.8
O=C(Cc1cnc2ncnn2c1)N1CCc2c([nH]c3ccccc23)C1c1ccccn1 (configuration not stated)	TEAD-YAP block 35
Cc1c(Cl)cccc1NC(=O)CC(C)S(=O)(=O)c1ccc2c(c1)SCC(=O)N2 (configuration not stated)	none
Cc1cc(/C=C(\C#N)C(=O)N2CCOCC2)c(C)n1C1CCCC1	TEAD-YAP block 32
Cc1nc2sc(-c3ccccc3)cc2c2nnc(-c3ccccc3)n12	TEAD-YAP block 91
Cc1ccc(C(=O)Cn2c3ccccc3n3ncnc23)cc1	none
CCC(C)NC(=O)c1ccc2nc(NC(=O)c3cc([N+](=O)[O-])cc([N+](=O)[O-])c3)sc2c1 (configuration not stated)	none
CCOC(=O)c1c(C)oc2ccc(NS(=O)(=O)c3ccc(OC)cc3)cc12	TEAD-YAP block 42
CCCC1CCC(=NNc2ccc(S(=O)(=O)N3CCOCC3)cc2[N+](=O)[O-])CC1 (configuration not stated)	none
CC(C)C(C)NC(=O)CSc1nc2ccc([N+](=O)[O-])cc2s1 (configuration not stated)	none
CC(=O)Nc1ccc(C2C(C#N)=C(N)Oc3n[nH]c(-c4ccccc4Cl)c32)cc1 (configuration not stated)	none
CCC(=O)Nc1c(C)nn(-c2ccc(C)c(C)c2)c1C	none
Cc1cnc(CNc2cc(-c3ccccc3F)nc(-c3ccccn3)n2)nc1	TEAD-YAP block 33
N#Cc1cc2c(nc1SCC(=O)Nc1nc3ccccc3s1)CCC2	TEAD-YAP block 90
CC1=CN2C(=N)/C(=C/c3cc(C)n(-c4ccccc4F)c3C)C(=O)N=C2S1	none
CC(C)CN(C(=O)COC(=O)c1cccc(Br)c1)C1CCS(=O)(=O)C1 (configuration not stated)	none
Cc1cc(C)nc(N2CCC(N(CCN(C)C)C(=O)Nc3cccc(F)c3)CC2)n1	none
Cc1cc2c(cc1S(=O)(=O)NCc1ccccn1)OCC(=O)N2	none
CC(=O)N(CCO)Cc1cc2c(C)ccc(C)c2[nH]c1=O	none
COc1cc([N+](=O)[O-])cc(/C=N/NC(=O)c2cc(C)[nH]n2)c1O	MITF inh 59
CCN1C(=O)Cc2cc(NC(=O)C3CCCO3)ccc21 (configuration not stated)	none
O=C1C2C3C=CC(C4CC34)C2C(=O)N1c1ccc(F)cc1 (configuration not stated)	none
CCOc1cccc(C2C(C(=O)OCCSCC)=C(C)NC3=C2C(=O)C(C(=O)OC)C(C)C3)c1 (configuration not stated)	FBW7 activator 1.9
CCN(Cc1ccccc1)C(=O)C1CCN(Cc2ccc(OC)cc2)CC1	none
COCCN(Cc1ccsc1)C(=O)NCc1ccc(Cl)cc1	none
CCN(CC)c1cc(-c2ccccc2F)nc(-c2ccccn2)n1	TEAD-YAP block 50
Cc1ncn(-c2ccc(Nc3ncc4cccc(-c5ccn(C)n5)c4n3)cc2)n1	TEAD-YAP block 62
O=S(=O)(O)c1cc(I)c(O)c2ncccc12	MITF inh 123
CN1CCN(C(c2ccccn2)c2cc(Cl)c3cccnc3c2O)CC1 (configuration not stated)	none
COc1ccc(N(C)S(=O)(=O)c2cccc3cccnc23)c(OC)c1	TEAD-YAP block 39
CC(C)c1ccc(C(Nc2ccccn2)c2ccc3cccnc3c2O)cc1 (configuration not stated)	TEAD-YAP block 63

Screening data (PubChem)
